RGS4 inh = inhibitors of human regulator of G protein signaling 4; P49798; Transcreener GDP fluorescence polarization, RGS4-accelerated GTP hydrolysis; Potency, µM (titrated, usually from 114 µM), usual class: inhibitors; hit rate 0.039% among 390,000; AID 504845; further: nearly all actives have a fitted effect of over 75% in size
Target sequence (P49798 whole entry, looked up): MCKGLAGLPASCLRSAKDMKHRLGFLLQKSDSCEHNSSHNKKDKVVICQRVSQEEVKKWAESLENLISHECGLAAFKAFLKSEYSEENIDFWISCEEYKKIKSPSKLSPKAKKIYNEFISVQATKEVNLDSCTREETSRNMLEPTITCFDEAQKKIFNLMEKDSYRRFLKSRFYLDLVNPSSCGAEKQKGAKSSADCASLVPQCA
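MLSMR compounds (23 nl, pin-transferred) preincubated 10 min at room temperature with a 500nM (2x) first reagent, then RGS4 at 900nM (2x) plus Transcreener GDP mix added; fluorescence polarization (620/688 nm) read before and after 90 min at 30 °C.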
KB-3-1 cytotox = kills parental KB-3-1 adenocarcinoma cells; KB-3-1 viability, CellTiter-Glo ATP luminescence, 72 h; Potency, µM (top dose mostly 46.1 µM), actives largely listed as cytotoxic; hit rate 1.4% among 400,000; AID 1347075; further: nearly all actives have a fitted effect of over 60% in size
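KB-3-1 parental drug-naive adenocarcinoma cells in DMEM/10% FBS, incubated 72 h at 37 C with pin-transferred compounds across a concentration series. Viability by CellTiter-Glo luminescence; concentration-response curves fitted after normalization.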
KB-V1 cytotox = kills drug-selected multidrug resistant KB-V1 cells; KB-V1 MDR cells viability, CellTiter-Glo, 72 h; Potency, µM (titrated, usually from 46.1 µM), most hits filed as cytotoxic; hit rate 3.4% among 400,000; AID 1347076; further: nearly all actives have a fitted effect of over 60% in size
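KB-V1 cells (P-gp-expressing MDR subline of KB-3-1) in phenol-red-free DMEM with 10% FBS were exposed to library compounds over a concentration series for 72 h at 37 degrees C. Viability read by CellTiter-Glo luminescence; concentration-effect curves fitted after normalization.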
TSG101-PTAP inh = blocks PTAP/TSG101 interaction to inhibit HIV-1 budding | Q99816 | Fluorescence polarization, FITC-PTAP peptide / Tsg101 binding | Potency, µM (series often up to 115 µM), most hits filed as inhibitors | 340,000 tested, under 10 active | AID 493005; active means well fitted inhibition curve with a large enough effect in the main read-out, with a control signal flat, not every such curve was filed as active; inconclusive means small, poorly fitted or top-dose-only effect, or effect the other way, or a change in a side signal; inactive means no such curve, though single readings can be large or run the other way
Target sequence (Q99816 whole entry, looked up): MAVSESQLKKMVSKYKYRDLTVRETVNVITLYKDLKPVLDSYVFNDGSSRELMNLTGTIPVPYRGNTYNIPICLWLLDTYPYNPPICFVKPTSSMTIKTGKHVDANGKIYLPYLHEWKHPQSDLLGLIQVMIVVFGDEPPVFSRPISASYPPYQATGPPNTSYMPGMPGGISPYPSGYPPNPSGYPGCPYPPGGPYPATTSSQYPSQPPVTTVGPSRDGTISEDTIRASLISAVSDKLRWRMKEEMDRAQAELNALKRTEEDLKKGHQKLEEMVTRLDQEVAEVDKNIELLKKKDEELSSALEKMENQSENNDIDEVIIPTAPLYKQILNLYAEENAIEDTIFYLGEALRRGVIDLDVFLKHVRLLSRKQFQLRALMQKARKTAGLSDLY
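Fluorescence polarization binding of Tsg101 binding domain (10 uM final) to FITC-labeled PTAP peptide (50 nM final) in HEPES pH 7.5 buffer with NaCl, Tween 20, EDTA, TCEP. Compounds added before peptide; binding 20 min at RT.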
MCF10A rereplic = induces DNA re-replication in MCF 10a normal breast cells | Potency, µM (series often up to 46.1 µM), usual class: activators | MCF 10A DNA re-replication, Hoechst nuclear intensity, 48 h | AID 624296 | hit rate 2.9% among 350,000; further: nearly all actives have a fitted effect of over 50% in size
SW480 rerep = induces DNA re-replication in SW480 colon adenocarcinoma cells; SW480 DNA re-replication, Hoechst DNA content imaging, 48 h; Potency, µM (titrated, usually from 46.1 µM), most hits filed as activators; hit rate 1.8% among 340,000; further: nearly all actives have a fitted effect of over 55% in size
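SW480 cells exposed to compounds for 48 hr at 37 C, 5% CO2, then Hoechst-stained 40 min. Nuclear DNA content imaged by fluorescence scanning (405 nm excitation, 500-530 nm emission); re-replication scored as increased high-intensity nuclei.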
Numbers stand for hits; . = inactive; ? = inconclusive; / = no result given; [ ] = remark or other dose. Rows were chosen to be rich in hits. Some 6.6% of all compounds tested hit in one or more screens of this group. Unless noted, the call rests on the fitted dose curve; in most records, active means well fitted curve in the direction sought with a large enough effect; inconclusive means small, poorly fitted or top-dose-only effect, or another doubt; inactive means no such curve, though single readings can be large; an effect the other way counts as inactive or inconclusive.

SMILES | RGS4 inh | KB-3-1 cytotox | KB-V1 cytotox | TSG101-PTAP inh | MCF10A rereplic | SW480 rerep
CC1(C)CC(=O)C(C=NCCN2CCOCC2)=C(O)C1 | . | . | . | . | . | 6.5µM
CC(=O)c1c(C)[nH]c(C(=O)OCC(=O)Nc2ccccc2Cl)c1C | . | 21µM | 4.6µM | . | . | .
Cc1ccc(NC(=O)C2CCN(c3ncnc4c3nc3n4CCCCC3)CC2)cc1Cl | . | ? | . | . | 15µM | ?
CS(=O)(=O)N(CC(=O)Nc1cccc(Cl)c1Cl)c1ccccc1 | . | . | . | . | .[0.0737 µM] | .
CCOc1ccc(Nc2nnc(SCc3nc4ccccc4c(=O)[nH]3)s2)cc1 | . | . | . | . | 10µM | .
COc1ccc(C(C)C)cc1S(=O)(=O)NCCc1c(C)[nH]c2ccc(C)cc12 | . | . | . | / | / | /
Cc1ccc(C(=O)Nc2nc(C)c(C(=O)Nc3ccc4c(c3)CCC4)s2)cc1 | . | 21µM | 2.9µM | . | 1µM | 5.8µM
CCCCNC(=O)c1sc2nc(C)cc(COC)c2c1-n1cccc1 | . | . | 5.2µM | . | . | .
CCC(=O)Nc1c(C)nn(-c2ccc(C)c(C)c2)c1C | . | . | . | . | . | .
COc1ccc(S(=O)(=O)N2CCN(c3nc(-c4cccs4)nc4ccccc34)CC2)cc1OC | . | ? | . | / | / | /
CC(=O)Nc1ccc(NC(=O)C(C)Oc2ccc(Cl)cc2Cl)cc1 (configuration not stated) | . | . | . | . | . | ?
CC1CCN(S(=O)(=O)c2ccc3c(c2)C(=NO)c2cc(S(=O)(=O)N4CCC(C)CC4)ccc2-3)CC1 | . | ? | . | . | 0.52µM | ?
C[C@@H]1[C@H](c2ccccc2)OCCS(=O)(=O)N1Cc1ccc(F)cc1 | / | . | ? | / | / | /
Cc1ccnc(NC(=O)c2ccc(Cl)c(NC(=O)c3ccccc3C)c2)c1 | . | . | . | . | . | .
Clc1ccc(Cn2ncc3c(NCCN4CCOCC4)ncnc32)cc1 | . | . | 21µM | . | . | .
Clc1ccc(OCc2nnc(SCc3nc4ccccc4[nH]3)n2Cc2ccco2)cc1 | . | ? | 5.8µM | . | . | .
CCOC(=S)SCC(=O)Nc1nc(-c2ccc(Br)cc2)cs1 | . | 5.2µM | 5.8µM | . | 8.2µM | ?
N#C/C(=C/c1ccncc1)c1nc2ccccc2s1 | ? | . | . | . | ? | .
Cc1ccc(C)c(C2NC(=O)c3ccccc3N2)c1 (configuration not stated) | . | ? | . | . | 2.3µM | 7.3µM
CC1=C(C(=O)Nc2ccc(C)c(C)c2)C2(CCCCCC2)OC1=O | . | . | . | / | / | /
COc1ccccc1NC(=O)c1sc2nc(-c3ccco3)ccc2c1N | .[11.4 µM] | . | . | . | 15µM | .
CCn1c(SCC#N)nc2c(c1=O)C1(CCCC1)Cc1ccccc1-2 | . | ? | . | . | ? | .
COc1ccc(COc2ccsc2C(=O)Nc2ccc(Cl)cc2)cc1 | . | . | 9.2µM | . | 18.4µM | ?
COc1ccc(NC(=O)CCCS(=O)(=O)c2nc(-c3ccccc3OC)cc(C(F)(F)F)n2)c(OC)c1 | . | . | ? | / | / | /
CCOc1ccc(/C=C/C(=O)c2cc(Br)ccc(=O)c2O)cc1 | ? | ? | 10.3µM | . | 9.2µM | ?
SMILES | RGS4 inh | KB-3-1 cytotox | KB-V1 cytotox | TSG101-PTAP inh | MCF10A rereplic | SW480 rerep
O=C(CN1C(=O)COc2ccc(S(=O)(=O)N3CCCCCC3)cc21)N1CCN(c2ccc(Cl)cc2)CC1 | . | . | ? | / | / | /
COc1ccc(-c2cc(C(=O)N3CCN(c4ccccc4)CC3)c3ccccc3n2)cc1OC | . | . | ? | . | 13µM | .
Cc1ccc(OCCSc2nc(NC(C)C)nc(NC(C)C)n2)cc1 | . | . | ? | . | 13µM | .
Cc1ccccc1-c1nc(-c2ccc(NC(=O)c3ccc4c(c3)OCO4)cc2)no1 | . | ? | ? | . | ? | .
COC(=O)c1sc(-c2ccc(C(C)(C)C)cc2)cc1NC(=O)CSCC(=O)O | . | . | ? | . | 14.6µM | .
NS(=O)(=O)c1ccc(CCNC(=O)C2CCN(S(=O)(=O)c3cnc[nH]3)CC2)cc1 | . | . | . | . | 20.6µM | ?
O=[N+]([O-])c1ccc(N=Nc2ccc(O)cc2O)cc1 | . | ? | . | . | ? | ?
Cc1ccc(CN2CCCN(C)CC2)c(C)c1 | ? | . | . | . | 21µM | .
Cc1ccc2nc3c(cc2c1)c(NC(=O)c1ccco1)nn3CC(C)C | . | . | . | . | . | ?
CC(C)CCNC(=O)c1ccc2nc(CCc3ccccc3)oc2c1 | . | . | . | / | / | /
CSCCC(NS(=O)(=O)c1ccc2c(c1)OCCO2)C(=O)N(C)Cc1ccc(C)cc1 (configuration not stated) | . | . | ? | . | ? | .
CCCN1C(=O)C(=O)c2cc(C)ccc21 | . | 6.5µM | 8.2µM | . | . | 6.5µM
Cc1ccc(CN2CCN(/N=C/c3cccn3C)CC2)c(C)c1 | . | . | . | . | . | .
COc1ccc(CCn2c3c(c(=O)[nH]c2=O)C(NC(=O)c2ccccc2OC)(C(F)(F)F)C(=O)N3)cc1OC (configuration not stated) | . | . | ? | / | / | /
CC(C)CC(=O)/C(=C/c1ccc(N(C)C)cc1)n1cncn1 | . | . | . | . | . | .
Cc1cc(C(=O)N2CCN(c3ncccn3)CC2)sc1-c1ccccc1 | . | . | 21µM | / | . | .
CCCn1nc(NC(=O)CC(C)C)c2cc3ccccc3nc21 | . | . | 5.2µM | . | ? | .
COc1ccc(N(C(=O)c2ccc(C(C)(C)C)cc2)S(=O)(=O)c2ccc(Cl)cc2)cc1 | . | ? | ? | / | / | /
Cc1nc2c(sc3nc4c(cc32)COC(C)(C)C4)c(=O)n1CC(=O)NCc1ccco1 | . | 5.17µM | ? | . | ? | ?
COc1ccc(Cl)cc1C(=O)NCC(c1ccco1)N1CCCC1 (configuration not stated) | . | . | 9.2µM | . | . | .
CCn1cc(C(=O)NCCc2ccc(OC)c(OC)c2)c(=O)c2cc(S(=O)(=O)N3CCc4ccccc4C3)ccc21 | . | . | . | / | / | /
CCOC(=O)N1CCC(NC(=O)c2cc(S(=O)(=O)N3CCC4(CC3)OCCO4)ccc2F)CC1 | . | . | 23µM | . | . | .

Bioassay records: PubChem, National Center for Advancing Translational Sciences (NCATS)
